Here are results for 40 compounds from PubChem BioAssay (Tox21).

Records with an inconclusive call do not appear. Calls of active or inactive are those of the source. Calls come from the whole dose curve; as a rule, active = well fitted inhibition curve with a large enough effect in the signal ratio in the repeat runs (not every such curve was filed as active); inconclusive = weak or mixed curves; inactive = flat fitted curve, though single readings scatter; the % refers to the signal ratio.
% is set by controls: 0 for no effect and ±100 for the full control effect; potency is the fitted concentration of half-maximal effect.

The target of the experiment is Progesterone receptor (Homo sapiens) (UniProt P06401). The experiment in a line: qHTS assay to identify small molecule antagonists of the progesterone receptor (PR) signaling pathway (AID 1346795). Conditions: PR-UAS-bla HEK293T, beta-lactamase FRET ratio, 16 h; series mostly up to 92.4 µM; activity change, negative = inhibition: at the top concentration. The source says: National Center for Advancing Translational Sciences [NCATS]
Sequence of Progesterone receptor (Homo sapiens) (P06401 whole entry, looked up): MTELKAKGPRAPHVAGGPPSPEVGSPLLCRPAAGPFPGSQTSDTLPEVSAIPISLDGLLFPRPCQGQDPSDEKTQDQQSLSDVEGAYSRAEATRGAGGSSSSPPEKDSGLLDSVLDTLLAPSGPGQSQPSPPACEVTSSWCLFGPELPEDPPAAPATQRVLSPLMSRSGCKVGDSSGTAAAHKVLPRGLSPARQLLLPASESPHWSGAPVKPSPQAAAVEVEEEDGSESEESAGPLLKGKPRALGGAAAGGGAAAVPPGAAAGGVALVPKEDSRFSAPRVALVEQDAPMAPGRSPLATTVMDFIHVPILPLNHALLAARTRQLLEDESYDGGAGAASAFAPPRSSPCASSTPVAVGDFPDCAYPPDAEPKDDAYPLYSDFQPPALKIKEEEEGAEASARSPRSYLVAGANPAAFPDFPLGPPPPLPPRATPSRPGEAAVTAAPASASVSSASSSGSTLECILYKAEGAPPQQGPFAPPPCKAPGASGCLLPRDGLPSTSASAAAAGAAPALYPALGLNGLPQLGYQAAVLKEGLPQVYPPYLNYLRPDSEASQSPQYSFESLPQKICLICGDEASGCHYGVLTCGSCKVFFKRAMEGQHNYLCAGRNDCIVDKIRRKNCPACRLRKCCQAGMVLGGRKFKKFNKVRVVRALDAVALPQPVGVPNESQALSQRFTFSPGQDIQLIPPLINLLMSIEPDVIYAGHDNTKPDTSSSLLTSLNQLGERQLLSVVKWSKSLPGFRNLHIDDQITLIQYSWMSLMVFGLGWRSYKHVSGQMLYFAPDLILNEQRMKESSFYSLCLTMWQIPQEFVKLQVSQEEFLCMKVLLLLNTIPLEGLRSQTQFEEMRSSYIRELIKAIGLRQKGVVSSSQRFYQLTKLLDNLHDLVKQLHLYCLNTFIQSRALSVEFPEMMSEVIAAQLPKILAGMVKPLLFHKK
NIH Chemical Genomics Center [NCGC]
U.S. Environmental Protection Agency [EPA]
National Institutes of Environmental Health Sciences [NIEHS]
National Toxicology Program [NTP]
U.S. Food and Drug Administration [FDA]
Progesterone receptor (PR), a nuclear hormone receptor, plays an important role in development, metabolic homeostasis and reproduction. […] Endocrine disrupting chemicals (EDCs) and their interactions with steroid hormone receptors like PR causes disruption of normal endocrine function. To identify the compounds that inhibit PR signaling, a PR-UAS-bla GripTite cell line i.e. PR-UAS-bla HEK293T (Invitrogen, Carlsbad, CA, USA) containing a beta-lactamase reporter gene under the control of an Upstream Activator Sequence (UAS) was used to screen Tox21 10K compound library.
Tox21 Assay Protocol Summary:
PR-UAS-bla HEK293T cells were dispensed at 3,000 cells/4 uL of assay medium containing 2% charcoal stripped FBS per well into black wall/clear-bottom 1536-well plates using a Multidrop Combi (ThermoFisher Scientific, Waltham, MA) dispenser. After the assay plates were incubated at a 37C and 5% CO2 for 6 hr, 23 nL of compounds dissolved in DMSO, positive controls or DMSO only was transferred to the assay plate by a Pintool station (Kalypsys, San Diego, CA), followed by addition of 1 uL (1nM as final concentration) of Promegestone (R5020) in assay medium using a BioRAPTR FRD (Flying Reagent Dispenser, Aurora Discovery, San Diego, CA). The plates were incubated at 37C and 5% CO2 for 16 hr. Then 1 uL of LiveBLAzer B/G FRET substrate was added using a FRD. After the plates were incubated at room temperature for 2 hours, fluorescence intensity was measured by an Envision plate reader (PerkinElmer, Shelton, CT).
On to `CCC(=O)OC(C)(C)C1CC=C(C)CC1` (stereo not given), for which the “activity change, negative = inhibition” value is -3.01% (inactive).

`CCCCCCCCCO`: the “activity change, negative = inhibition” value is 0.187% (inactive). In the case of `COc1ccccc1OC(=O)Oc1ccccc1OC`, the Potency is 26.6 µM (active). On to `NCCCN(CCO)CCO`, for which the “activity change, negative = inhibition” value is -0.721% (inactive). With `CCN(CC)CCNC(C(=O)OCCC(C)C)c1ccccc1` (stereo not given), the “activity change, negative = inhibition” value is 4.55% [at 42.5 µM] (inactive). `C=CC[N+]1([C@H]2C[C@H]3[C@@H]4CC[C@H]5C[C@H](OC(C)=O)[C@@H](N6CCCCC6)C[C@]5(C)[C@H]4CC[C@]3(C)[C@H]2OC(=O)CC)CCCCC1`: the “activity change, negative = inhibition” value is 10% [at 42.5 µM] (inactive). The same measure, in the same setting: the value for `CCCCOC(=O)/C=C\C(=O)OCCCC` was 0.867% (inactive); that for `OC(CCN1CCCCC1)(c1ccccc1)C1CCCCC1` (stereo not given) was -1.87% [at 42.5 µM] (inactive).

On to `O=C(c1ccc(O)cc1)c1ccc(O)cc1`, for which the Potency is 48.6 µM (active). Regarding `FC(F)(F)C(F)(F)C(F)(F)C(F)(F)C(F)(F)C(F)(F)CCI`, the “activity change, negative = inhibition” value was 1.72% [at 42.5 µM] (inactive).

As for `O=C(O)Cc1sc(-c2ccccc2)nc1-c1ccc(Cl)cc1`, the “activity change, negative = inhibition” value was -13.2% [at 42.5 µM] (inactive). Still for that read-out and setting: the value for `CC(C(=O)O)c1ccc(C(=O)c2ccccc2)s1` (stereo not given) was -1.69% [at 42.5 µM] (inactive); that for `CCN1CCC[C@H]1CNC(=O)c1c(OC)ccc(Br)c1OC` was 7.54% [at 42.5 µM] (inactive); that for `CN(C)C/C=C(/c1ccc(Br)cc1)c1cccnc1` was -1.29% [at 42.5 µM] (inactive). Still for that read-out and setting: the value for `CCCC(C)C` was -3.13% (inactive).

In the case of `CC(C)NCC(O)c1cc(O)cc(O)c1` (stereo not given), the “activity change, negative = inhibition” value was 3.28% [at 42.5 µM] (inactive). On to `COCCO`, for which the “activity change, negative = inhibition” value is 13.7% (inactive). On the same count and under the same terms, the value for `CCN(CC)CCc1nc(-c2ccccc2)no1` was 11.5% [at 42.5 µM] (inactive); that for `C=CC(C)(CCC=C(C)C)OC(=O)c1ccccc1` (stereo not given) was -26.4% (inactive); that for `CC(=O)/C(C)=C/C1C(C)=CCCC1(C)C` (stereo not given) was 6.4% (inactive). Still for that read-out and setting: the value for `CCCCCCCCN(C)C` was 9.25% (inactive); that for `Cc1cc(CC(=O)O)c(C)n1-c1ccc(Cl)cc1` was -28.6% [at 42.5 µM] (inactive). Same read-out and setting: the value for `CC(=O)N(O)CCCCCNC(=O)CCC(=O)N(O)CCCCCNC(=O)CCC(=O)N(O)CCCCCN` was -0.0998% [at 42.5 µM] (inactive).

Turning to `CC(C)CCCC(C)CCO` (stereo not given), the “activity change, negative = inhibition” value was 11.3% (inactive). Still for that read-out and setting: the value for `O=C1CCCCCO1` was 11.7% (inactive); that for `O=C1c2cccc(O)c2C(=O)c2c(O)cc(CO)cc21` was 6.05% (inactive); that for `CC(=O)O[C@@H]1C(=O)O[C@@H]2[C@H]1OC(=O)[C@@H]2OC(C)=O` was 5.12% [at 42.5 µM] (inactive). The same measure, in the same setting: under `COC(=O)C(C)=O` stands 3.03% (inactive); under `CCOC(=O)CC(=O)c1cc(F)c(Cl)nc1Cl`, 0.224% (inactive).

`CC(C)CC=O`: the “activity change, negative = inhibition” value was 7.01% (inactive). Still for that read-out and setting: under `CC[C@H](C)[C@@H](C(=O)O)n1sc2ccccc2c1=O` stands 5.72% (inactive); under `CC(C)(C)c1cc(CCC(=O)OCC(COC(=O)CCc2cc(C(C)(C)C)c(O)c(C(C)(C)C)c2)(COC(=O)CCc2cc(C(C)(C)C)c(O)c(C(C)(C)C)c2)COC(=O)CCc2cc(C(C)(C)C)c(O)c(C(C)(C)C)c2)cc(C(C)(C)C)c1O`, 8.1% [at 42.5 µM] (inactive); under `CCOc1ccc2[nH]cc(C(=O)NCc3ccccc3)c(=O)c2n1`, -12.3% (inactive).

`Cc1c(Cn2ccnc2)c2ccccc2n1CCC(=O)O`: the “activity change, negative = inhibition” value is 7.11% [at 42.5 µM] (inactive). Turning to `O=C(Nc1ccccc1)OCC(CN1CCCCC1)OC(=O)Nc1ccccc1` (stereo not given), the Potency was 23.7 µM (active).

As to `CC(=O)SCc1ccco1`, the “activity change, negative = inhibition” value is 8.55% (inactive). Same read-out and setting: the value for `CCN(CC)CCOC(=O)C1(c2ccccc2)CCCC1` was 3.07% [at 42.5 µM] (inactive). `Cc1ccccn1`: the “activity change, negative = inhibition” value is 6.55% (inactive). Same read-out and setting: under `CCOc1cc(OCC)c(C(=O)CCC(=O)O)cc1OCC` stands 8.19% [at 42.5 µM] (inactive). Regarding `CCCCCC(CO)CCC` (stereo not given), the “activity change, negative = inhibition” value is 0.0198% (inactive).
